Counter-ions that a name gives are not always drawn.
These molecules were tested on Saccharomyces cerevisiae BY4741 SeMeCo community (assay: z-score of subpopulation abundance vs DMSO median, subpopulation auxotrophic for HU; higher = larger share of this subpopulation than in DMSO controls). Conditions: 10 µM; 24 h; SM minimal medium; subpopulation (auxotrophy): HU.
Description: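 Fluorescent four-plasmid SeMeCo (self-establishing metabolically cooperating S. cerevisiae BY4741 community; plasmids pH-mRuby2, pL-mWasabi, pU-eCFP, pM-TagRFP657) was grown 24 h in minimal SM medium with each Selleck FDA-approved drug at 10 µM in 384-well plates. Cells were fixed and imaged by high-content confocal microscopy. For each auxotrophic subpopulation (and the prototroph), a z-score gives the deviation from the DMSO vehicle-control population median.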

Compound | z-score of subpopulation abundance
C=C(C)[C@H]1Cc2c(ccc3c2O[C@@H]2COc4cc(OC)c(OC)cc4[C@@H]2C3=O)O1 [Rotenone (Barbasco)] | 1.02
CN1c2ccccc2C(NCCCCCCC(=O)O)c2ccc(Cl)cc2S1(=O)=O (centres undefined) [Tianeptine sodium] | -1.1
COc1ccc2c3c([nH]c2c1)C(C)=NCC3 [Harmaline] | -7.98
CC(C)N(CCC(C(N)=O)(c1ccccc1)c1ccccn1)C(C)C (centres undefined) [Disopyramide] | -0.45
C[N+](C)(C)CCCCCCCCCC[N+](C)(C)C [Decamethonium Bromide] | -0.06
C[N+]1(C)[C@@H]2C[C@@H](OC(=O)[C@H](CO)c3ccccc3)C[C@H]1[C@@H]1O[C@@H]12 [Methscopolamine] | 0.7
Cc1cc(O)ccc1Cl [Chlorocresol] | -1.07
COc1ccc(C(CN(C)C)C2(O)CCCCC2)cc1 (centres undefined) [Venlafaxine HCl] | -0.07
C[C@@H]1O[C@@H](O[C@H]2C[C@@H](O)[C@]3(CO)[C@H]4[C@H](O)C[C@]5(C)[C@@H](C6=CC(=O)OC6)CC[C@]5(O)[C@@H]4CC[C@]3(O)C2)[C@H](O)[C@H](O)[C@H]1O [Ouabain] | -0.71
COc1ccc(C=O)cc1 [p-Anisaldehyde] | -0.72
N[C@@H]1C[C@H]1c1ccccc1 [Tranylcypromine (2-PCPA) HCl] | 0.44
CCN1CC2(OC(=O)c3ccccc3NC(C)=O)CCC(OC)C34C1C(CC23)C1(O)CC(OC)C2CC4C1(O)C2OC (centres undefined) [Lappaconitine] | 0.26
CN1[C@@H]2CC[C@H]1C[C@@H](OC(=O)[C@H](CO)c1ccccc1)C2 [Hyoscyamine] | -0.35
CN(C)[C@@H]1C(=O)C(C(N)=O)=C(O)[C@@]2(O)C(=O)C3=C(O)c4c(O)cccc4[C@@](C)(O)[C@H]3[C@H](O)[C@@H]12 [Oxytetracycline (Terramycin)] | 0.99
CN(C)[C@@H]1C(=O)C(C(N)=O)=C(O)[C@@]2(O)C(=O)C3=C(O)c4c(O)ccc(Cl)c4[C@@](C)(O)[C@H]3C[C@@H]12 [Chlortetracycline HCl] | -0.42
COc1ccc2[nH]cc(CCN)c2c1 [5-Methoxytryptamine] | 0.53
CC(C)=CCOc1c2occc2cc2ccc(=O)oc12 [Imperatorin] | 0.85

Compound | z-score of subpopulation abundance
N#Cc1nn(-c2c(Cl)cc(C(F)(F)F)cc2Cl)c(N)c1[S+]([O-])C(F)(F)F (centres undefined) [Fipronil] | -0.37
CCOC(=O)Nc1ccc(NCc2ccc(F)cc2)cc1N [Retigabine 2HCl] | -0.49
C[C@H]1O[C@H](O[C@H]2[C@H](O)[C@@H](O)[C@@H](O)[C@H](O)[C@@H]2O)[C@@H](N)C[C@@H]1NC(=N)C(=O)O [Kasugamycin hydrochloride] | -0.33
CC(NC(C)(C)C)C(=O)c1cccc(Cl)c1 (centres undefined) [Amfebutamone (Bupropion) HCl] | -0.9
NCC(O)c1ccc(O)cc1 (racemic) [(+,-)-Octopamine HCl] | 0.29
CN(C)C(=O)Oc1ccc[n+](C)c1 [Pyridostigmine Bromide] | 0.63
COc1ccc2c(c1)[C@]13CCCC[C@@H]1[C@H](C2)N(C)CC3 [Dextromethorphan hydrobromide hydrate] | -0.61
Cn1cc(C2=C(c3cn(C4CCN(Cc5ccccn5)CC4)c4ccccc34)C(=O)NC2=O)c2ccccc21 | -0.2
O=c1[nH]c2ccccc2n1CCCN1CCC(n2c(=O)[nH]c3cc(Cl)ccc32)CC1 [Domperidone] | 0.86
CCOC(=O)Nc1ccc(NCc2ccc(F)cc2)cc1N [Retigabine] | -0.59
CN1[C@@H]2C[C@@H](OC(=O)[C@H](CO)c3ccccc3)C[C@H]1[C@@H]1O[C@@H]12 [Scopolamine HBr] | -1.37
CC(=O)O[C@H]1C[C@@H]2CC[C@@H]3[C@H](CC[C@@]4(C)[C@H]3C[C@H]([N+]3(C)CCCCC3)[C@@H]4OC(C)=O)[C@@]2(C)C[C@@H]1[N+]1(C)CCCCC1 [Pancuronium dibromide] | -0.53
C=CN1CCCC1=O.II [Povidone iodine] | 1.56
CC(=O)OCC1=C(C(=O)O)N2C(=O)C(N)C2SC1 (centres undefined) [7-Aminocephalosporanic acid] | 0.37
CCCCCCCCCCCCCCCC[n+]1ccccc1 [Cetylpyridinium Chloride] | 16.1
CC[C@H]1[C@@H]2C[C@H]3[C@@H]4N(C)c5ccccc5[C@]45C[C@@H]([C@@H]2[C@H]5O)N3[C@@H]1O [Ajmaline] | -0.28
COc1cc2c(cc1OC)C1CC(=O)C(CC(C)C)CN1CC2 (centres undefined) [Tetrabenazine (Xenazine)] | -1.24
